These results are taken from PMC4336329 (PLoS ONE, 2015).

SMILES strings stand for the structures. Screen size: about 310,000 compounds; about 14,000 (4.5%) showed an effect of 50% or more. The effect is printed as a negative number. The sample as a whole holds a higher share of strong results than the screen did.
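Note: peak tail current of the secondary pulse compared with the same well before compound.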

Chain of human ether-à-go-go-related gene (hERG) potassium channel (Q12809 whole entry, looked up): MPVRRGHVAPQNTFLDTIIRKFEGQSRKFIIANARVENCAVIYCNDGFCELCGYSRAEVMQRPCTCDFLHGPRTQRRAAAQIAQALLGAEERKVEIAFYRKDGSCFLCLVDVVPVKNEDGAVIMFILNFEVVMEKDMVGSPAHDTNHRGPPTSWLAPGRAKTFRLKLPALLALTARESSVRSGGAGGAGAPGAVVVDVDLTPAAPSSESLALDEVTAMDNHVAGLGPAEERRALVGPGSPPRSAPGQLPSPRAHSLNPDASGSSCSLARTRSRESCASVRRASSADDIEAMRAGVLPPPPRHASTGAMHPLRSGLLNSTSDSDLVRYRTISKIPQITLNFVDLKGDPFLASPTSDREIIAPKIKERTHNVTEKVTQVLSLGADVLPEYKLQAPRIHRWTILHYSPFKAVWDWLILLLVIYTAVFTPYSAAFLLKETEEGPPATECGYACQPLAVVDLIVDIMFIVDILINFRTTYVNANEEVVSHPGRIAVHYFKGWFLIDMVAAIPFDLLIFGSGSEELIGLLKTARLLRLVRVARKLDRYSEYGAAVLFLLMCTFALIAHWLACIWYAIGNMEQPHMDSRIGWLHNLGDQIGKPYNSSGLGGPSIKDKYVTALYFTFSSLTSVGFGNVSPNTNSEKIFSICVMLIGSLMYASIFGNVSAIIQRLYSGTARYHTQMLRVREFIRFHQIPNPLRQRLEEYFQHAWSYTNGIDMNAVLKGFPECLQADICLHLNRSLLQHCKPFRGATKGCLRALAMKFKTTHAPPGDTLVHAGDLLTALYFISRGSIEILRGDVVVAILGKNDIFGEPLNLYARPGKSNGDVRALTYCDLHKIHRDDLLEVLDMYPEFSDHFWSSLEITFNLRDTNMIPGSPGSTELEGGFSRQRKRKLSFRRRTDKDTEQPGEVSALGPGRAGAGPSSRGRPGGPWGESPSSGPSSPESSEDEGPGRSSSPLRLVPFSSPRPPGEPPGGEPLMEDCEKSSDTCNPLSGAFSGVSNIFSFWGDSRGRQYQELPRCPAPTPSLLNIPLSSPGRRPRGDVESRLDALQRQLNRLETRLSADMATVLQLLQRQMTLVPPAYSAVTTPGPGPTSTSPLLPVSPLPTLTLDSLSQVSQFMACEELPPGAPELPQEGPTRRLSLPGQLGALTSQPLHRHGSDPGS

The assay concerns the target human ether-à-go-go-related gene (hERG) potassium channel (human, UniProt Q12809). In words: primary screen, population patch clamp on CHO cells stably expressing hERG; higher = less effect of the substance.
On to `CC(=O)N1CCc2c(sc3c2c(=O)n(Cc2ccccc2)c(=O)n3CC(=O)NCC2CCCO2)C1` (stereo not drawn), for which the “hERG current change (%, negative = inhibition) at 10uM” value was -21.6%.

As to `CCN(CC(=O)NCc1cccs1)C(=O)c1ccc([N+](=O)[O-])o1`, the “hERG current change (%, negative = inhibition) at 10uM” value is given as -33.8%. Turning to `COc1ccc(C)cc1N(CC(=O)N1CCOCC1)S(C)(=O)=O`, the “hERG current change (%, negative = inhibition) at 10uM” value is 21.2%. In the case of `Cc1cccc(C)c1NC(=O)COC(=O)c1cccnc1` it was 4.43%; in that of `COc1cc(NC(=O)CSc2nnnn2-c2ccccc2)cc(OC)c1OC`, -0.308%; in that of `CN(C)S(=O)(=O)c1ccc(NC(=O)CN2C(=O)NC(Cc3ccccc3)C2=O)cc1` (stereo not drawn), 10.2%. Then `O=c1c2ccccc2nc(-c2ccccc2)n1Cc1ccc(Cl)cc1`, with -15.7%; and `c1ccc(-c2onc(-c3ccco3)c2-c2ccc3c(c2)OCO3)cc1`, with 2%. Then `CN1CCc2c(C#N)c(N3CCCCC3)nc(N3CCOCC3)c2C1`, with -24.8%.

For `O=C(NCCc1ccccc1)C(NS(=O)(=O)c1cccc2nsnc12)c1ccccc1` (stereo not drawn), the “hERG current change (%, negative = inhibition) at 10uM” value was -25.4%. Regarding `Cc1ccc(S(=O)(=O)N2CCN(Cc3ccccc3)CC2)c(C)c1N(C)S(=O)(=O)c1ccccc1`, the “hERG current change (%, negative = inhibition) at 10uM” value was 5.81%. In the case of `Nc1c(-c2ccccc2Cl)cnn1-c1cccc([N+](=O)[O-])c1` it was -49.4%; in that of `COc1ccccc1CNC(=O)c1cccc2c1C(=O)N(Cc1cccnc1)C2`, -70.1%; in that of `COc1ccc2c(c1)C(c1ccc([N+](=O)[O-])cc1)=NNC(c1ccco1)=N2`, -60%. In the case of `O=S(=O)(c1ccccc1Cl)N1CCCC1c1nc(-c2cccc(Cl)c2)no1` (stereo not drawn) it was -9.49%.

Take `O=C(NCCc1c[nH]c2ccccc12)/C(=C/c1cccnc1)NC(=O)c1ccco1`: the “hERG current change (%, negative = inhibition) at 10uM” value is recorded as -64.7%. In the case of `C/C(=N\NC(=S)Nc1ccc(F)cc1)C1CC1` it was -26.7%. Regarding `Cc1cccc(CCNC(=O)CCS(=O)(=O)c2cc3c(cc2Cl)NC(=O)CO3)c1`, the “hERG current change (%, negative = inhibition) at 10uM” value was 3.71%. On to `CCCCn1c(=NC(=O)c2ccco2)c(C(=O)OCC)cc2c(=O)n3cccc(C)c3nc21`, for which the “hERG current change (%, negative = inhibition) at 10uM” value is on record as -81.6%. Then `O=C(Nc1ccccc1N1CCN(c2ccccc2)CC1)c1cccc(F)c1`, with -8.05%. Then `COc1cc(C(=O)OCCn2c(=O)c3c(ncn3CCN(C)C)n(C)c2=O)cc(OC)c1OC.Cl`, with -2.6%; and `O=C(CNc1cc(S(=O)(=O)N2CCOCC2)ccc1NCC1CCCO1)Nc1ccc(C(F)(F)F)cc1` (stereo not drawn), with -30.4%. Then `Cc1ccnc2nc(C(=O)OCC(=O)NC3CCCC(C)C3C)nn12` (stereo not drawn), with -10.4%. For the compound `CCCNc1ncnc2sc(C)c(C)c12`, the “hERG current change (%, negative = inhibition) at 10uM” value is -1.05%. Then `CC1(C)C(=O)Nc2ccccc2N1C(=O)COC(=O)c1ccc(Cl)c(S(=O)(=O)NCc2ccccc2)c1`, with -12.8%; and `CN(C)c1cccc(C(=O)N2CCCC(C(=O)c3cc(F)ccc3F)C2)c1` (stereo not drawn), with 0.21%. Then `CN(C)S(=O)(=O)c1ccc(C(=O)NCC2(N3CCOCC3)CCCCC2)cc1`, with -9.69%. With `C[C@H](NC(=O)OC(C)(C)C)C(=O)N/N=C/c1ccc2nccnc2c1`, the “hERG current change (%, negative = inhibition) at 10uM” value came out at 21.7%. In the case of `CC(C)OC(=O)CN1CCN(c2ccc(Cl)cc2)CC1` it was 1.73%. Then `Cc1cccc(OCC(=O)N2CCN(Cc3cccnc3)CC2)c1.O=C(O)C(=O)O`, with -3.95%; and `CCCNC(=O)COc1coc(CN2CCN(C(=O)c3ccco3)CC2)cc1=O`, with 3.56%. Then `Cn1c(=O)c(C(=O)CN2CCOCC2)c(N)n(Cc2ccccc2)c1=O`, with -13.2%; and `CC1CCCC(C)N1NC(=O)c1cccc(S(=O)(=O)N2CCc3ccccc32)c1` (stereo not drawn), with -2.22%. In the case of `Fc1ccc2c(c1)C1C=CCC1C(c1cc3c(cc1Br)OCO3)N2` (stereo not drawn), the “hERG current change (%, negative = inhibition) at 10uM” value was 4.83%. Then `COc1ccc2c(c1)c(C(=O)N/N=C/c1ccc(Cl)cc1)c(C)n2C`, with -58.6%; and `COc1ccc2ccccc2c1CN(C)Cc1ccccc1.O=C(O)C(=O)O`, with -51.7%. In the case of `CCn1c(NC(=O)c2ccccc2)nc2ccccc21` it was 4.47%; in that of `Cc1cc(C(=O)Nc2ncn(Cc3ccc(F)cc3)n2)ccc1[N+](=O)[O-]`, -51.7%; in that of `CCN(CC)S(=O)(=O)c1ccc(OC)nc1`, 10.4%. In the case of `COc1ccc(C)cc1NC(=O)C1CCCN1S(=O)(=O)c1ccc2c(c1)CCC(=O)N2` (stereo not drawn) it was -50.8%; in that of `COc1ccccc1CN1C[C@@H]2C[C@@H](c3ccccc3OC)N3CCC[C@@]23C1=O`, -14%. For the compound `CSc1ccc(C(=S)N2CCN(Cc3ccccc3)CC2)cc1`, the “hERG current change (%, negative = inhibition) at 10uM” value is listed as -50.4%.
